Measurements reported in PubChem BioAssay AID488794 (Sanford-Burnham Center for Chemical Genomics, 2010).
The whole screen tested about 1,000 compounds, of which about 550 (55%) were called active. So high a share suggests a set chosen from earlier hits. A selection follows. A number with no mark means an inactive call. No stated cut-off is given here; in the data, active means inhibition above about 50%; inactive means the rest.

experiment: NALP3 inhibitors in yeast, repeat test, confirmation, luminescence, single concentration, retest (AID 488794); conditions: yeast expressing human NALP3, luminescence read-out; at 10 µM; hits give high values

Structure (SMILES)	inhibition
Cc1cc2ccccn2c1C(C[N+](=O)[O-])c1c(F)cccc1Cl (centres undefined)	23.2%
CCCCCCCCCCCCn1ccc(=N)cc1	82.8% (active)
O=C1/C(=C\c2ccc3c(c2)OCO3)N2CCC1CC2	35%
Cc1ccc(-c2nc3ccccc3c(=O)n2-c2ccc(Br)cn2)cc1	45.7%
